This note sets out measurements from PubChem BioAssay AID493221 (Johns Hopkins Ion Channel Center, 2011).

About 1,700 (71%) of roughly 2,400 compounds were called active.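 Rule for the calls: active = choline transporter activity left, mean of duplicates at 10 µM, below buffer-only control mean minus 3 SD; inactive = the rest.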 The set was probably picked from earlier hits. These entries were drawn from the full list.

The target in the test is High affinity choline transporter 1 (Homo sapiens) (UniProt Q9GZV3). Briefly: CHT inhibitors, confirmation, cell-based, membrane potential dye, duplicate (AID 493221). The settings on record: CHT-expressing cells, at 10 µM, LV-to-AA substituted CHT, HEK293 cells.
Sequence of High affinity choline transporter 1 (Homo sapiens) (Q9GZV3 whole entry, looked up): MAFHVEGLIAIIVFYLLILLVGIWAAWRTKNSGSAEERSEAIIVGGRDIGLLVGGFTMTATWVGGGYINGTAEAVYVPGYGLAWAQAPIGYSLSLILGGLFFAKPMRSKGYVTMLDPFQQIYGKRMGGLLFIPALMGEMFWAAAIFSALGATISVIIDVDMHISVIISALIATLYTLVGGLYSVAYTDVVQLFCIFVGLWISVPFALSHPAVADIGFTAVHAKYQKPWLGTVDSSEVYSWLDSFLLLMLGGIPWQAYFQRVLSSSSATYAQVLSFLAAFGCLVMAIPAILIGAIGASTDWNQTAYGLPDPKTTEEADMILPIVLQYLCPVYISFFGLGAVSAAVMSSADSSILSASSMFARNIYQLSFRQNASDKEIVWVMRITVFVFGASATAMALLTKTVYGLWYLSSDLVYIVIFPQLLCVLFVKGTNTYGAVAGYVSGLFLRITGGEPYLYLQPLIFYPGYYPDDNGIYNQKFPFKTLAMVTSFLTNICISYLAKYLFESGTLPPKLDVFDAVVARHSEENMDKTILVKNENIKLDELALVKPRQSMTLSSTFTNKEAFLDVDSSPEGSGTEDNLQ
With `C[N+]1(C)CCOC(O)(c2ccc(-c3ccc(C4(O)C[N+](C)(C)CCO4)cc3)cc2)C1` (stereo not drawn), the CHT activity remaining % of control (stronger effect = lower value) was 4.79% (active).
The same measure for `COc1ccccc1N1CCN(C(CNC(=O)Oc2ccccc2)c2cccnc2)CC1` (stereo not drawn): “inactive”; for `Cc1nc2ccccn2c1P(=S)(N1CCCCC1)N1CCCCC1`: 61.1% (active).
